High-throughput results: PubChem BioAssay, several laboratories
V-ATPase pH: regulators of yeast V-ATPase proton transport; S. cerevisiae, pHLuorin cytosolic pH fluorescence; response, % at 10 µM; 0.37% of 350,000 active; AID 504577; in the data active means response mostly above about 7.3%, no sharp cut-off; inactive means mostly below about 5.4%; further: actives read high
KLK7 zymogen act: activators of human kallikrein-7 zymogen; purified proKLK7, EDANS-DABCYL substrate fluorescence; 100% is mature enzyme control, 0% vehicle; AID 652039; 0.9% of 370,000 active; P49862; activation, % at 7 µM;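 active means activation above the mean of all tested compounds plus 3 SD, computed per campaign excluding outliers beyond control limits, cut at about 13% in these data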
ADAM10 inh: inhibitors of human ADAM10; O14672; recombinant ADAM10, EDANS/DABCYL FRET peptide cleavage, 3 h; inhibition, % at 7 µM; 0.62% of 370,000 active; AID 720582;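 active means inhibition above a per-campaign cutoff equal to the mean of compounds falling between control-based bounds plus 3 SD, cut at about 20% in these data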
Target sequence (O14672 214-748 limits assumed): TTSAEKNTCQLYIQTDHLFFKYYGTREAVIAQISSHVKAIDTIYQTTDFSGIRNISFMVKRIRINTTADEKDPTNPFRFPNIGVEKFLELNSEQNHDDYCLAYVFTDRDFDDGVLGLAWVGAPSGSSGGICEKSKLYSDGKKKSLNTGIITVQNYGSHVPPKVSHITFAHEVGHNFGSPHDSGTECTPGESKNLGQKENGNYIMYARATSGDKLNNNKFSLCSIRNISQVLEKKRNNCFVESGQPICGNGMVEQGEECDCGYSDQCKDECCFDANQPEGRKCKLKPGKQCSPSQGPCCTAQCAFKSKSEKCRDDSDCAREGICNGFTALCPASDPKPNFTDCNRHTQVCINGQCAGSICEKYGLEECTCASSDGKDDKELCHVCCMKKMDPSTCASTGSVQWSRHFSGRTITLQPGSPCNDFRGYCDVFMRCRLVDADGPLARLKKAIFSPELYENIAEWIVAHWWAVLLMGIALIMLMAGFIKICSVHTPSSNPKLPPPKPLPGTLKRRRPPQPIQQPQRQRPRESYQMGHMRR
ADAM17 inh: ADAM17 inhibition, QFRET primary screen | P78536 | recombinant ADAM17, EDANS/DABCYL FRET peptide cleavage | inhibition, % at 6.95 µM | 0.83% of 370,000 active;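 active means inhibition above the mean of compounds lying between control limits plus 3 SD, set per campaign, cut at about 8.5% in these data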
ADAM10 ctr: inhibits human ADAM10 in ADAM17 exosite counter-screen. shares compounds with ADAM17 inh. recombinant ADAM10, EDANS/DABCYL FRET peptide cleavage, 3 h. inhibition, % at 6.95 µM. 47% of 2,900 active;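 active means mean inhibition over the triplicate runs exceeds the activity threshold set in the earlier primary screen, cut at about 20% in these data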
ADAM17 confirm: confirmation of inhibitors of human ADAM17; shares compounds with ADAM17 inh; recombinant ADAM17, EDANS/DABCYL QFRET peptide cleavage; inhibition, % at 6.95 µM; 65% of 2,900 active; AID 743257;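 active means mean inhibition across replicates above the hit cutoff set in the primary screen, cut at about 8.5% in these data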
Of the large screens only hits and unclear results are named; the others gave an inactive call (follow-up assays come after a bar, where shown). Shown are actives, neighbours in structure and some others; about 2.3% of the full set was active somewhere.

CCOC(=O)/C=C1\CN(Cc2ccc(OC)cc2)S(=O)(=O)c2ccccc21	ADAM17 inh 9.7 | ADAM10 ctr inactive | ADAM17 confirm 14.6
O=C(Nc1ccccc1)C1=C[C@H](c2ccc(Br)cc2)C[C@H](OCc2ccc(CO)cc2)O1	ADAM17 inh 10.5 | ADAM10 ctr 29.4 | ADAM17 confirm 24.0
Cc1cc(C(=O)Nn2c(-c3ccc(Br)cc3)nc3ccccc3c2=O)ccc1[N+](=O)[O-]	ADAM17 inh 8.9 | ADAM10 ctr 24.3 | ADAM17 confirm 11.9
CC(C)(C)C(=O)CSc1ncnc2c1cnn2Cc1ccccc1	none
O=C1NC(=O)C2C3C=CC(C12)C1C(=O)NC(=O)C31 (stereo not given)	none (no result: V-ATPase pH)
COC(=O)[C@]12C[C@H](CC(=O)NCc3cccc4ccccc34)C(=O)N(Cc3ccc4c(c3)OCO4)C1=C[C@H](C(C)C)O[C@@H]2C1CC1	none (no result: V-ATPase pH)
Cc1ccccc1NS(=O)(=O)c1cc(C(=O)NCCSC2CCCCC2)ccc1C	none
CN1CCN(C(=O)/C(=C/c2ccccc2)c2ccccc2)CC1	ADAM17 inh 8.7 | ADAM10 ctr inactive | ADAM17 confirm inactive
Cc1ccc(NC(=S)NNc2ccc([N+](=O)[O-])cc2S(=O)(=O)Nc2ccccc2C(=O)O)cc1C	none
Cc1cccc(N2CCN(S(=O)(=O)c3ccc4c(c3)C(C)(C)C(=O)N4C)CC2)c1C	ADAM17 inh 8.8 | ADAM10 ctr inactive | ADAM17 confirm inactive
OC(c1ccccc1)(c1ccccc1)C1CCN(CCCOc2ccc(C(F)(F)F)cc2)CC1	ADAM17 inh 11 (no result: V-ATPase pH) | ADAM10 ctr 24 | ADAM17 confirm 9.8
CCOC(=O)CNC(=O)CSc1nnc(-c2ccccc2)n1CC	none (no result: V-ATPase pH)
O=C(O)Cn1c(-c2ccccn2)nc2ccccc21	none
COc1ccccc1CCn1cnc(-c2ccc(F)cc2F)c1CC(C)C	ADAM17 inh 10 (no result: V-ATPase pH) | ADAM10 ctr 29 | ADAM17 confirm 14
Cc1ccc(/C=C/c2nnc(-c3ccccc3)o2)cc1	none
COc1ccc(NC(=O)N(C)C[C@H]2Oc3c(NC(=O)c4nc5ccccc5s4)cccc3C(=O)N([C@@H](C)CO)C[C@H]2C)cc1	ADAM17 inh 12 | ADAM10 ctr 25 | ADAM17 confirm 13
CC(C)C[C@@H]1COc2cc(N3CCOCC3)ccc2S(=O)(=O)N1	none (no result: V-ATPase pH)
Cc1ccc(C(=O)CCS(=O)(=O)c2ccc(Br)cc2)cc1	none
COc1ccc(C)cc1NC(=O)c1sc2ncn(CC(=O)N3CCCCC3)c(=O)c2c1C	none
COc1ccc(CNC(=O)C/C(C)=N/NC(=O)Cc2ccc(OC)c(OC)c2)cc1	ADAM17 inh 9.9 | ADAM10 ctr inactive | ADAM17 confirm inactive
CCC(C)N1CC(O)=C(c2nc3ccccc3[nH]2)C1=N (stereo not given)	none
O=C(c1cc(-c2ccccc2)nc2ccccc12)N1CCN(c2ccccc2O)CC1	ADAM17 inh 13.7 | ADAM10 ctr 28.6 | ADAM17 confirm 19.3
COc1ccc(C(=O)CNc2ccccc2CO)cc1	none
O=C(CSc1nnc(-c2ccccc2)n1-c1ccccc1)NN=C/C=C\c1ccccc1[N+](=O)[O-]	ADAM17 inh 8.8 (no result: V-ATPase pH) | ADAM10 ctr 30.5 | ADAM17 confirm 16.0
CC1(c2nnc(Cc3ccccc3)o2)CC(c2ccc(C#N)cc2)=NO1 (stereo not given)	ADAM17 inh 9.0 | ADAM10 ctr inactive | ADAM17 confirm inactive
O=C(CN1c2ccccc2Sc2ccccc21)N/N=C/c1ccc([N+](=O)[O-])cc1	ADAM17 inh 13 | ADAM10 ctr 29 | ADAM17 confirm 17
COc1ccc(S(=O)(=O)NCC2CCCO2)cc1NC(=O)c1ccc(Cl)cc1 (stereo not given)	none
COc1ccccc1NS(=O)(=O)c1ccc(C)c(NC(=O)c2ccc(S(=O)(=O)N3CCCCCC3)cc2)c1	ADAM17 inh 12 | ADAM10 ctr 36 | ADAM17 confirm 18
COc1cc2c(cc1OC)C(=Cc1ccc(N(C)C)cc1)C=C2	none
Nc1[nH]n(-c2ccccc2)c(=O)c1N=Nc1ccc(F)cc1	none (no result: V-ATPase pH)
CCOC(=O)C1=C(C)N(CCCCCC(=O)O)C(=O)NC1c1ccccc1OC(=O)c1cccs1 (stereo not given)	ADAM17 inh 10.1 (no result: V-ATPase pH) | ADAM10 ctr inactive | ADAM17 confirm inactive
O=C(CSc1nnc(Cc2ccccc2)n1-c1cccc(Cl)c1)NNC(=O)Cc1ccccc1	ADAM17 inh 15.0 | ADAM10 ctr inactive | ADAM17 confirm inactive
CC(C)(C)c1ccc(NC(=O)COC(=O)c2ccc(NS(=O)(=O)c3ccc(F)c(F)c3)cc2)cc1	ADAM17 inh 9.6 | ADAM10 ctr 42.2 | ADAM17 confirm 20.1
COc1ccc(C(=S)N2CCN(c3ccccc3C)CC2)cc1	ADAM17 inh 9.4 | ADAM10 ctr inactive | ADAM17 confirm inactive
CC(C)NC(=O)C1CCN(c2cncnc2)CC1	none (no result: V-ATPase pH)
COc1ccc(NC(=O)C2CCN(S(=O)(=O)c3c(C)noc3/C=C/N(C)C)CC2)cc1	ADAM17 inh 10 | ADAM10 ctr inactive | ADAM17 confirm 11
COc1ccc(S[C@]2(C(=O)N(C)C)CC(=O)N(c3ccc(C#N)cc3)[C@@H]2c2ccc(OC)cc2)cc1	none (no result: V-ATPase pH)
COC(=O)CN1C(=O)C2(C(C#N)=C(N)Oc3c2c(C)nn3-c2ccccc2)c2ccccc21 (stereo not given)	ADAM17 inh 13.1 | ADAM10 ctr inactive | ADAM17 confirm inactive
COc1ccccc1NC(=O)N(C)C[C@@H]1OCc2cnnn2CCCC(=O)N([C@@H](C)CO)C[C@H]1C	ADAM17 inh 8.8 | ADAM10 ctr inactive | ADAM17 confirm inactive
CC1CCCC(C)N1C(=O)COC(=O)COc1ccc(C#N)cc1 (stereo not given)	ADAM17 inh 9.8 | ADAM10 ctr inactive | ADAM17 confirm inactive
C#CCn1c(S(=O)(=O)Cc2ccccc2Cl)nc(-c2ccccc2)c1-c1ccccc1	none
CCCCNC(=O)NS(=O)(=O)c1ccc(C)cc1	none
CCn1c2ccccc2c2cc(C=Nn3c(-c4ccccc4C)n[nH]c3=S)ccc21	none (no result: V-ATPase pH)
c1ccc(CC2CCN(C3=Nc4cccc5cccc3c45)CC2)cc1	none (no result: KLK7 zymogen act, ADAM10 inh, ADAM17 inh)
O=C(CSc1nnc(-c2cccnc2)n1-c1ccc(Cl)cc1)c1ccc2ccccc2c1	none (no result: V-ATPase pH)
